Reference: PubChem BioAssay (NCI)
The panel holds about 83,000 compounds, 20% with a hit somewhere; the sample as a whole holds those more often.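 Single-dose data. Exposure time 48 hours. Values below 10 considered active.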 Activity calls are given as the source filed them.

Assays:
Test in all cases: NCI-60 one-dose screen, 48 h (100 = growth as untreated, 0 = no growth, -100 = all killed)
Details in all cases: 10 µM unless noted
SK-MEL-2 melanoma = tested on: SK-MEL-2 melanoma
EKVX NSCLC = tested on: EKVX NSCLC
SN12C renal = tested on: SN12C renal
UO-31 renal = tested on: UO-31 renal
TK-10 renal = tested on: TK-10 renal
ACHN renal = tested on: ACHN renal
A498 renal = tested on: A498 renal
CCRF-CEM leukemia = tested on: CCRF-CEM leukemia
MOLT-4 leukemia = tested on: MOLT-4 leukemia
SR leukemia = tested on: SR leukemia
RPMI-8226 leukemia = tested on: RPMI-8226 leukemia
OVCAR-8 ovarian = tested on: OVCAR-8 ovarian
OVCAR-5 ovarian = tested on: OVCAR-5 ovarian
OVCAR-4 ovarian = tested on: OVCAR-4 ovarian
SK-OV-3 ovarian = tested on: SK-OV-3 ovarian
IGROV1 ovarian = tested on: IGROV1 ovarian
HS 578T breast = tested on: HS 578T breast
NCI/ADR-RES ovarian = tested on: NCI/ADR-RES ovarian
T-47D breast = tested on: T-47D breast

Measured: growth

C#CCN(CCCOc1ccc(Cl)cc1Cl)CCCSC(=O)CCCCCN1/C(=C\C=C2/CCCC(/C=C/C3=[N+](CCCCCC(=O)[O-])c4ccccc4C3(C)C)=C2Cl)C(C)(C)c2ccccc21
inactive: EKVX NSCLC 61.6% | UO-31 renal 94.9% | TK-10 renal 50.3% | ACHN renal 102% | A498 renal 13% | OVCAR-5 ovarian 66.4% | OVCAR-4 ovarian 57.1% | SK-OV-3 ovarian 65% | NCI/ADR-RES ovarian 106%
active: SK-MEL-2 melanoma -29% | SN12C renal 5.06% | CCRF-CEM leukemia -1.58% | MOLT-4 leukemia -18.7% | SR leukemia -16.2% | RPMI-8226 leukemia -22.6% | OVCAR-8 ovarian 8.18% | IGROV1 ovarian -13.2% | HS 578T breast 6.47% | T-47D breast -21.4%

O=C(/C(=C\c1c(-c2ccccc2)[nH]c2ccccc12)S(=O)(=O)c1ccccc1)c1ccccc1
inactive: SK-MEL-2 melanoma 35.8% | EKVX NSCLC 28.7% | SN12C renal 82% | UO-31 renal 60.9% | TK-10 renal 78.2% | ACHN renal 48.7% | A498 renal 54.3% | CCRF-CEM leukemia 21% | SR leukemia 15.1% | OVCAR-8 ovarian 66.2% | OVCAR-5 ovarian 83.1% | OVCAR-4 ovarian 42.8% | SK-OV-3 ovarian 23.1% | IGROV1 ovarian 78.7% | HS 578T breast 72.1% | NCI/ADR-RES ovarian 43.4% | T-47D breast 22.2%
active: MOLT-4 leukemia 3.71% | RPMI-8226 leukemia -34.2%

NCCCn1c2c(c3cc(-c4ccn[nH]4)ccc3c1=O)C(=O)c1ccccc1-2
active: MOLT-4 leukemia -9.41% | SR leukemia -2.64%
inactive: SK-MEL-2 melanoma 105% | EKVX NSCLC 77% | SN12C renal 49.1% | UO-31 renal 47.7% | TK-10 renal 72.3% | ACHN renal 20.4% | A498 renal 72% | CCRF-CEM leukemia 16.5% | RPMI-8226 leukemia 51.3% | OVCAR-8 ovarian 40.6% | OVCAR-5 ovarian 98.8% | OVCAR-4 ovarian 50.3% | SK-OV-3 ovarian 81.5% | IGROV1 ovarian 35.4% | HS 578T breast 62.3% | NCI/ADR-RES ovarian 45.8% | T-47D breast 73.3%

O=C(/C(=C/c1ccc([N+](=O)[O-])cc1)SCc1ccc(F)cc1)c1ccc(Cl)cc1
active: CCRF-CEM leukemia 6.19% | MOLT-4 leukemia 7.7% | SR leukemia 0.0981% | RPMI-8226 leukemia -16%
inactive: SK-MEL-2 melanoma 88.5% | EKVX NSCLC 57.7% | SN12C renal 56% | UO-31 renal 44.8% | TK-10 renal 97.2% | ACHN renal 60.7% | A498 renal 70.9% | OVCAR-8 ovarian 66.2% | OVCAR-5 ovarian 95% | OVCAR-4 ovarian 57.8% | SK-OV-3 ovarian 74.8% | IGROV1 ovarian 53.8% | HS 578T breast 27.1% | NCI/ADR-RES ovarian 53% | T-47D breast 49.3%

O=c1[nH]c2ccccc2cc1-c1nc2ccncc2[nH]1
inactive: SK-MEL-2 melanoma 73.9% | EKVX NSCLC 81.9% | SN12C renal 94.3% | UO-31 renal 78.4% | TK-10 renal 73.8% | ACHN renal 72.2% | A498 renal 88.7% | CCRF-CEM leukemia 59.5% | MOLT-4 leukemia 45.8% | SR leukemia 46.8% | OVCAR-8 ovarian 88.7% | OVCAR-5 ovarian 112% | OVCAR-4 ovarian 85.5% | SK-OV-3 ovarian 90.5% | IGROV1 ovarian 84.2% | HS 578T breast 76.1% | NCI/ADR-RES ovarian 108% | T-47D breast 77.8%
active: RPMI-8226 leukemia -0.575%

Cc1cc2ccccc2c[n+]1CC(=O)c1ccc(-c2ccccc2)cc1
active: OVCAR-4 ovarian 9.69%
inactive: SK-MEL-2 melanoma 84.3% | EKVX NSCLC 54.8% | SN12C renal 55.4% | UO-31 renal 61.5% | TK-10 renal 68.5% | ACHN renal 79.4% | A498 renal 56.5% | CCRF-CEM leukemia 53.4% | MOLT-4 leukemia 49.3% | SR leukemia 54.7% | RPMI-8226 leukemia 19.6% | OVCAR-8 ovarian 43.8% | OVCAR-5 ovarian 73.1% | SK-OV-3 ovarian 64.1% | IGROV1 ovarian 49.2% | HS 578T breast 83.5% | NCI/ADR-RES ovarian 101% | T-47D breast 38.2%

COc1ccc(/C=C(/C(=O)N2CCCC2)c2cc(OC)c(OC)c(OC)c2)cc1
inactive: SK-MEL-2 melanoma 64.3% | EKVX NSCLC 73.1% | SN12C renal 48.1% | UO-31 renal 44.5% | TK-10 renal 71.3% | ACHN renal 54.5% | A498 renal 13.4% | CCRF-CEM leukemia 14% | MOLT-4 leukemia 32.6% | SR leukemia 19.7% | OVCAR-8 ovarian 40% | OVCAR-5 ovarian 63.1% | OVCAR-4 ovarian 68.9% | SK-OV-3 ovarian 22.3% | IGROV1 ovarian 49.9% | HS 578T breast 27.8% | NCI/ADR-RES ovarian 22% | T-47D breast 42.4%
active: RPMI-8226 leukemia 8.53%

COc1ccc(NC(=O)c2ccc(Nc3ncnc4[nH]c(C)c(C)c34)cc2)cc1
inactive: SK-MEL-2 melanoma 99.2% | EKVX NSCLC 102% | SN12C renal 95.6% | UO-31 renal 97.5% | TK-10 renal 93.7% | ACHN renal 107% | A498 renal 92.7% | CCRF-CEM leukemia 112% | MOLT-4 leukemia 95.1% | SR leukemia 89.3% | RPMI-8226 leukemia 111% | OVCAR-8 ovarian 98.9% | OVCAR-5 ovarian 108% | OVCAR-4 ovarian 126% | SK-OV-3 ovarian 109% | IGROV1 ovarian 110% | HS 578T breast 113% | NCI/ADR-RES ovarian 103% | T-47D breast 89.2%

O=C(O)C(C(=O)O)c1cccc2ccccc12
inactive: SK-MEL-2 melanoma 95.2% | EKVX NSCLC 108% | SN12C renal 100% | UO-31 renal 88.5% | TK-10 renal 89.3% | ACHN renal 105% | A498 renal 85.6% | CCRF-CEM leukemia 92.2% | MOLT-4 leukemia 94.4% | SR leukemia 90.6% | RPMI-8226 leukemia 109% | OVCAR-8 ovarian 101% | OVCAR-5 ovarian 110% | OVCAR-4 ovarian 100% | SK-OV-3 ovarian 101% | IGROV1 ovarian 111% | HS 578T breast 102% | NCI/ADR-RES ovarian 98.9% | T-47D breast 92.7%

CC[C@]12C=CCN3CC[C@@]4(c5cc(NC(=O)CCC(=O)O[C@H]6CC[C@H]7[C@@H]8CC[C@H]9CC(=O)CC[C@]9(C)[C@H]8CC[C@]67C)c(OC)cc5N(C)[C@H]4[C@@](O)(C(=O)OC)[C@@H]1OC(C)=O)[C@@H]32
active: CCRF-CEM leukemia 9.54%
inactive: SK-MEL-2 melanoma 77.1% | EKVX NSCLC 66% | SN12C renal 71.2% | UO-31 renal 51.3% | TK-10 renal 90.5% | ACHN renal 87.1% | A498 renal 66.3% | MOLT-4 leukemia 17.8% | SR leukemia 24.8% | RPMI-8226 leukemia 45.2% | OVCAR-8 ovarian 75.9% | OVCAR-5 ovarian 104% | OVCAR-4 ovarian 60.7% | SK-OV-3 ovarian 98.6% | IGROV1 ovarian 69.6% | HS 578T breast 75.5% | NCI/ADR-RES ovarian 72.9% | T-47D breast 46.4%

COc1ccc2oc(=O)cc(-c3nc4ccc(N)cc4[nH]3)c2c1
inactive: SK-MEL-2 melanoma 89.5% | EKVX NSCLC 82.2% | SN12C renal 92.4% | UO-31 renal 44.9% | TK-10 renal 96.5% | ACHN renal 79.9% | A498 renal 61.5% | CCRF-CEM leukemia 108% | MOLT-4 leukemia 73.4% | SR leukemia 76.1% | RPMI-8226 leukemia 83.4% | OVCAR-8 ovarian 89.9% | OVCAR-5 ovarian 92.6% | OVCAR-4 ovarian 95.8% | SK-OV-3 ovarian 77.5% | IGROV1 ovarian 76.7% | HS 578T breast 81.5% | NCI/ADR-RES ovarian 88% | T-47D breast 51.8%

COc1ccc2nc3c(n2c1)C(=O)C(=O)c1ccccc1-3
inactive: TK-10 renal 48.4% | A498 renal 68.7% | CCRF-CEM leukemia 20.8% | SK-OV-3 ovarian 24.8% | T-47D breast 21.4%
active: SK-MEL-2 melanoma -74.7% | EKVX NSCLC -53.6% | SN12C renal -88.1% | UO-31 renal -64.4% | ACHN renal -51.3% | MOLT-4 leukemia 2.85% | SR leukemia -1.54% | RPMI-8226 leukemia -0.676% | OVCAR-8 ovarian 9.51% | OVCAR-5 ovarian -79.9% | OVCAR-4 ovarian -81.3% | IGROV1 ovarian 0.7% | HS 578T breast -6.35% | NCI/ADR-RES ovarian -7.37%

CC[C@H](Nc1ncnc2nc[nH]c12)c1nc2cccc(CC(=O)c3ccc(C(=O)NO)cc3)c2c(=O)n1-c1ccccc1
inactive: SK-MEL-2 melanoma 77.5% | EKVX NSCLC 90.6% | SN12C renal 84% | UO-31 renal 87.4% | TK-10 renal 88.1% | ACHN renal 102% | A498 renal 74% | CCRF-CEM leukemia 90.1% | MOLT-4 leukemia 66.8% | SR leukemia 67.6% | RPMI-8226 leukemia 45.1% | OVCAR-8 ovarian 81.3% | OVCAR-5 ovarian 97.9% | OVCAR-4 ovarian 78.3% | SK-OV-3 ovarian 98.8% | IGROV1 ovarian 89.1% | HS 578T breast 72% | NCI/ADR-RES ovarian 94% | T-47D breast 50.7%

CCOC(=O)NCCc1nc2c([nH]1)c(=O)n(C)c(=O)n2C
inactive: SK-MEL-2 melanoma 101% | EKVX NSCLC 99.7% | SN12C renal 101% | UO-31 renal 83.3% | TK-10 renal 100% | ACHN renal 110% | A498 renal 105% | CCRF-CEM leukemia 101% | MOLT-4 leukemia 115% | SR leukemia 119% | RPMI-8226 leukemia 106% | OVCAR-8 ovarian 107% | OVCAR-5 ovarian 90.3% | OVCAR-4 ovarian 107% | SK-OV-3 ovarian 122% | IGROV1 ovarian 97.1% | HS 578T breast 104% | NCI/ADR-RES ovarian 99.8% | T-47D breast 102%

OCCNc1nc(NCCO)nc(Nc2ccc(C3=NN(c4cc(Cl)cc(Cl)c4)C(c4ccccc4)C3)cc2)n1 (stereo not given)
active: SR leukemia 5.4%
inactive: SK-MEL-2 melanoma 40.4% | EKVX NSCLC 59.4% | SN12C renal 55% | UO-31 renal 56.9% | TK-10 renal 74.1% | ACHN renal 42.2% | A498 renal 85.1% | CCRF-CEM leukemia 24.3% | MOLT-4 leukemia 20.5% | RPMI-8226 leukemia 30.9% | OVCAR-8 ovarian 48.9% | OVCAR-5 ovarian 85.8% | OVCAR-4 ovarian 57.7% | SK-OV-3 ovarian 94.5% | IGROV1 ovarian 57.5% | HS 578T breast 62.9% | NCI/ADR-RES ovarian 57.2% | T-47D breast 63.6%
